Reference: PubChem BioAssay
Calls of active or inactive are those of the source.

Columns and labels:
[1] = test system: PRMT1 (protein arginine N-methyltransferase 1); test: PRMT1 binders on small-molecule microarrays, primary screen, biochemical, small-molecule microarray, 635 nm fluorescence (AID 1088); details: small-molecule microarray binding, higher = more signal;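 note: binding of Prmt1 protein to compounds spotted on small-molecule microarray slides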
[2] = yeast growth modulation, basal conditions, primary screen, YJM789 clinical isolate, OD600, 24 h (AID 1089);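 note: growth of clinical yeast isolate S. cerevisiae YJM 789 seeded 1000 cells per well; test concentration not given here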; details: S. cerevisiae YJM789 growth, higher = more signal, called active from +8 up or from −8 down
[3] = fission yeast growth modulation, primary screen, strain 972, OD600, 24 h, no modulator (AID 1090);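 note: basal condition with compound alone and no growth modifier present; test concentration not given here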; details: S. pombe 972 growth, higher = more signal, called active from +8 up or from −8 down
[4] = S. cerevisiae growth modulation with rapamycin, primary screen, strain BY4716, OD600, 96 h (AID 1091); details: higher = more signal, called active from +8 up or from −8 down; note: test concentration not given here
[5] = target: Torsin-1A-interacting protein 2 (Homo sapiens) (UniProt Q8NFQ8); test: LULL1 binders on small-molecule microarray, primary screen, cell lysate, human LULL1 lysate, 635/667 nm fluorescence (AID 1092); details: hLULL1 lysate binding, 635 nm fluorescence, higher = more signal;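 note: probe is lysate of COS7 cells overexpressing human LULL1; score merges per-feature 667 nm fluorescence with signal-to-noise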
Chain of Torsin-1A-interacting protein 2 (Homo sapiens) (Q8NFQ8 whole entry, looked up): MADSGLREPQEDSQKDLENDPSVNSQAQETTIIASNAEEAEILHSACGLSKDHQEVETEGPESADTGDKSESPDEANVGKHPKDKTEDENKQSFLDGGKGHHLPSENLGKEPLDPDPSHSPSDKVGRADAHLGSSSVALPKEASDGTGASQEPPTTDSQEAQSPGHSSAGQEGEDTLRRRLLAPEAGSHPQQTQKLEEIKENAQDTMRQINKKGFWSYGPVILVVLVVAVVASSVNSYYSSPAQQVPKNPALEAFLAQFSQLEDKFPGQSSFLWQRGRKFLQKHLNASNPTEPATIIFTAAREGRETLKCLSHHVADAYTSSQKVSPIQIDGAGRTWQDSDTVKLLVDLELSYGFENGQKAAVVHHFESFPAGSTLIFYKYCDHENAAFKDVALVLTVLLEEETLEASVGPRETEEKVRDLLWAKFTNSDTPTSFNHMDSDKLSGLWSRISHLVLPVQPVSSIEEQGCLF

[6] = E. coli growth modulation, two-sided OD650, primary screen, E. coli filamentation project, strain DRC41, 24 h (AID 1093); details: OD650, 24 h, higher = more signal, called active from +8 up or from −8 down;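 note: MC1000 strain lacking acrAB efflux and sulA so SOS filamentation is blocked; test concentration not given here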
[7] = small-molecule microarray binders of probe aLefty2, primary screen, biochemical, biotinylated probe, 635/667 nm fluorescence (AID 1094); details: higher = more signal;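 note: score merges spot fluorescence near 667 nm with spot signal-to-noise ratio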
[8] = test system: Noggin (protein binding on small-molecule microarray); test: Noggin binders on small-molecule microarray, primary screen, biochemical, 635/667 nm fluorescence (AID 1095); details: 635 nm fluorescence, higher = more signal;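 note: score merges 667 nm feature fluorescence with signal to noise over triplicate slides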
[9] = target: Neurogenic locus notch homolog protein 3 (Homo sapiens) (UniProt Q9UM47); test: NOTCH3 binders on small-molecule microarray, primary screen, biochemical, 635/667 nm fluorescence (AID 1096); details: NOTCH3 binding, 635 nm fluorescence, higher = more signal
Chain of Neurogenic locus notch homolog protein 3 (Homo sapiens) (Q9UM47 whole entry, looked up): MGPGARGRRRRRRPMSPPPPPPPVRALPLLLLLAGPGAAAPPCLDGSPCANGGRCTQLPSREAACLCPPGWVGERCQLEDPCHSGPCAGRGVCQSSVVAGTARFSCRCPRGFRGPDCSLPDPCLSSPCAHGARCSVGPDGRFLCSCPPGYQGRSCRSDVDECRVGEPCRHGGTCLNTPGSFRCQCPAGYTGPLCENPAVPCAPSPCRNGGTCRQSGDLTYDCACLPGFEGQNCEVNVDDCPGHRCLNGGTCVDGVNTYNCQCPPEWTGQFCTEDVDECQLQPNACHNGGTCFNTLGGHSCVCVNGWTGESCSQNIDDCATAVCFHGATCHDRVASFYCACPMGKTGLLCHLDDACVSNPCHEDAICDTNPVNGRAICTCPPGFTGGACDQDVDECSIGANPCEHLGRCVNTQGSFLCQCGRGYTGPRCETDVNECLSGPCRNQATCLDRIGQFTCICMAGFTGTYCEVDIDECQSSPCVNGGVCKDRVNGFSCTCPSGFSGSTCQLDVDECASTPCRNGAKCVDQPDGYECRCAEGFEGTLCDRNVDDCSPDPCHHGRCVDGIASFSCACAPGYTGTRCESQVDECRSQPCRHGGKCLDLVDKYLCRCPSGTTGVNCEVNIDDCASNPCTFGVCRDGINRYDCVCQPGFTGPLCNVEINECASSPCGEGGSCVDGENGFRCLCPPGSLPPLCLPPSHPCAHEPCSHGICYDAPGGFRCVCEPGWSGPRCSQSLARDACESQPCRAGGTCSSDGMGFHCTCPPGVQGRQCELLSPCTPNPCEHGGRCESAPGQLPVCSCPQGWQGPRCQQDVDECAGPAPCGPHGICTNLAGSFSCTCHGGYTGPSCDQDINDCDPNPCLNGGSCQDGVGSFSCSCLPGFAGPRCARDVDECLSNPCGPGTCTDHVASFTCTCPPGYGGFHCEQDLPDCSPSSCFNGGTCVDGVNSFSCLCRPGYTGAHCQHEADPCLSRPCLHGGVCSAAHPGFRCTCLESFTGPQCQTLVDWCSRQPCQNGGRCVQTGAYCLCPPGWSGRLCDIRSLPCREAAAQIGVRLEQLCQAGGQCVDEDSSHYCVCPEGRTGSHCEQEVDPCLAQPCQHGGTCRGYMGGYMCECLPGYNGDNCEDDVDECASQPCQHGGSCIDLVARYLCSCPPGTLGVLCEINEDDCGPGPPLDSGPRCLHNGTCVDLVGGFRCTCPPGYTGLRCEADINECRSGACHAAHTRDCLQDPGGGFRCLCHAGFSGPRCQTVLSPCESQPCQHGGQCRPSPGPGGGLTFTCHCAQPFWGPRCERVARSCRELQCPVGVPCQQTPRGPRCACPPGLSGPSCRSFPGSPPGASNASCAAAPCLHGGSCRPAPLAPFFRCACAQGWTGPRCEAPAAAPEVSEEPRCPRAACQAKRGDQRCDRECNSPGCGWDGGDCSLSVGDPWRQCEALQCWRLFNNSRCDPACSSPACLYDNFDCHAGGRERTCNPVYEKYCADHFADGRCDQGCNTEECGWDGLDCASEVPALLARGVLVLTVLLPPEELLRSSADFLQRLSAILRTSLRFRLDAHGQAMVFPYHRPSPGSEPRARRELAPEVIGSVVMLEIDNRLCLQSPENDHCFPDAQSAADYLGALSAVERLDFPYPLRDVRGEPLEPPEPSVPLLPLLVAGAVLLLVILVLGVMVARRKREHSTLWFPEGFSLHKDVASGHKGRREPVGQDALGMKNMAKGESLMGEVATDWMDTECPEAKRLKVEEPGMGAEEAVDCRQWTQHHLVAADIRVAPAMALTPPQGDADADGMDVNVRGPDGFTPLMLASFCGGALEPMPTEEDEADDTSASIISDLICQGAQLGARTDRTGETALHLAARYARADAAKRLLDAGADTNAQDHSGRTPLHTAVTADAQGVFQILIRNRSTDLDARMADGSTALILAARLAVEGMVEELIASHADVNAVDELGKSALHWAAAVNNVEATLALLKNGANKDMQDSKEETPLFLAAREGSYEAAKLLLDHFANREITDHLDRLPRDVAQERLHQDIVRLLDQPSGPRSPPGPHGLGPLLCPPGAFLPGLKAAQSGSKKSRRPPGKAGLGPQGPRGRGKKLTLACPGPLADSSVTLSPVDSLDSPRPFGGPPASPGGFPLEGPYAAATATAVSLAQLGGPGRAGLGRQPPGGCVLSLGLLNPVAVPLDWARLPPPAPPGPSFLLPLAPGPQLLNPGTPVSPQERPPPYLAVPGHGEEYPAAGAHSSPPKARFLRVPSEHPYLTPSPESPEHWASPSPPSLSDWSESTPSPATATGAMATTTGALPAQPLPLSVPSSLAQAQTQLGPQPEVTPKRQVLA

[10] = small-molecule microarray binders of probe aEGFR, primary screen, biochemical, biotinylated probe, 635/667 nm fluorescence (AID 1097); details: higher = more signal;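 note: probe is a biotinylated anti-EGFR antibody binding compounds printed on slides; score combines fluorescence near 667 nm and signal to noise of each spot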

Row | Compound | composite z-score [1] | z-score [2] | z-score [3] | z-score [4] | composite z-score [5] | z-score [6] | composite z-score [7] | composite z-score [8] | composite z-score [9] | composite z-score [10]
1 | O=c1cccc(-c2cccc3ccccc23)o1 | -0.106 | -5.22 (inactive) | -13.3 (active) | 4.08 (inactive) | 0.877 | 1.48 (inactive) | 0.303 | -0.364 | -0.107 | -0.2
2 | CN1C(=O)C2C=CC(C(O)C3=C[C@H]4C[C@@H](C3)C4(C)C)N(Nc3ccc([N+](=O)[O-])cc3[N+](=O)[O-])C2C1=O (stereo not given in full) | 1.49 | 1.07 (inactive) | 0.595 (inactive) | 1.96 (inactive) | 3.28 | -0.43 (inactive) | 0.256 | 0.0179 | 1.02 | 0.213
3 | COCCOC(=O)N1C(=O)[C@@]2(c3cc(C#CC4=CCCCC4)ccc31)[C@H](c1ccc(OCCO)cc1)N1[C@H](c3ccccc3)[C@H](c3ccccc3)OC(=O)[C@H]1[C@@H]2C(=O)Nc1nc2ccccc2s1 | 1.55 | 1.09 (inactive) | 1.04 (inactive) | 3.21 (inactive) | 3.06 | 1.9 (inactive) | -0.0242 | 0.772 | 1.08 | -0.0164
4 | O=C1C2C=CC(C(O)c3cccc4ccccc34)N(n3cnnc3)C2C(=O)N1Cc1ccccc1 (stereo not given) | -0.117 | -26.6 (active) | -16.1 (active) | -0.0039 (inactive) | 0.846 | -1.18 (inactive) | 0.93 | 0.56 | 0.467 | 0.804
5 | CCCNC(=O)[C@@]1(C)c2ccccc2C(=O)N(Cc2cc(F)cc(C(F)(F)F)c2)[C@H]1c1ccc(CO)cc1 | 0.136 | -1.34 (inactive) | -0.974 (inactive) | -1.24 (inactive) | 2.08 | 0.423 (inactive) | -0.174 | 0.0391 | -0.131 | -0.194
6 | COc1ccc(C(O)C2C=CC3C(=O)N(c4ccccc4)C(=O)C3N2Nc2ccccc2)c2ccccc12 (stereo not given) | 0.802 | -1.41 (inactive) | 1.81 (inactive) | -0.0303 (inactive) | 2.23 | -0.807 (inactive) | 0.189 | -0.659 | 0.459 | -0.0949
7 | CCCC[C@H]1C[C@@H]1[C@@H]1N(P(=O)(c2ccccc2)c2ccccc2)[C@](CO)(c2ccccc2)CC12CC2 | -0.153 | -0.485 (inactive) | -0.485 (inactive) | 5.22 (inactive) | 2.51 | -1.08 (inactive) | 0.325 | -0.686 | -0.318 | 0.0585
8 | C=CC[C@@]1(C(=O)NCc2ccccc2)N=C(c2ccc(OCCCO)cc2)O[C@@H]1c1ccccc1CN=[N+]=[N-] | 0.985 | 0.371 (inactive) | 1.68 (inactive) | 4.84 (inactive) | 3.17 | -0.759 (inactive) | 0.418 | 0.0824 | 0.901 | 0.0149
9 | [N-]=[N+]=Nc1ccccc1[C@H]1OC(c2ccc(OCCCO)cc2)=N[C@@]1(CCS(=O)(=O)c1ccccc1)C(=O)N1CCOCC1 | 1.55 | 1.17 (inactive) | 0.403 (inactive) | 4.39 (inactive) | 3.1 | 1.1 (inactive) | 0.766 | 0.245 | 1.09 | 0.561
10 | CCOC(=O)N1C(c2ccc(OCCCO)cc2)=NC(C(=O)OC)N1C(=O)OCC (stereo not given) | 1.54 | -0.925 (inactive) | -0.265 (inactive) | -1.32 (inactive) | 3.21 | 1.2 (inactive) | 0.174 | 1.42 | 1.09 | -0.0325
11 | COCCOC(=O)N1C(=O)[C@@]2(c3cc(C#CCC(C(=O)OC)C(=O)OC)ccc31)[C@H](c1ccc(OCCO)cc1)N1[C@H](c3ccccc3)[C@H](c3ccccc3)OC(=O)[C@H]1[C@@H]2C(=O)NC[C@H](O)c1ccccc1 | 1.53 | 2.11 (inactive) | 1.7 (inactive) | 7.38 (inactive) | 3.51 | 0.0053 (inactive) | -0.426 | 1.46 | 1.08 | -0.0389
12 | CCCCC(=C=CC[C@H](O)c1ccccc1OCCO)C[C@H](O)c1cc(Cl)cc(Cl)c1O | 1.1 | 0.906 (inactive) | -1.33 (inactive) | 0.32 (inactive) | 1.3 | -0.144 (inactive) | -0.118 | 0.453 | 0.224 | -0.163
13 | O=C1O[C@@H](c2ccccc2)[C@@H](c2ccccc2)N2[C@@H](c3ccc(O)cc3)[C@]3(C(=O)Nc4ccc(C#CCCO)cc43)[C@@H](C(=O)N3CCCCCCC3)[C@H]12 | 1.55 | 0.36 (inactive) | 0.67 (inactive) | 1.51 (inactive) | 3.5 | -0.306 (inactive) | 1.26 | 1.48 | 0.939 | 0.079
